# About 360 (0.19%) of roughly 190,000 compounds were called active. Another 2% or so got no clear call; they are omitted. Many of the other results were omitted from the sample, so actives are more common in it than they were. Values without a mark were called inactive.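 The calls were made as follows: active = GTP binding activity at least 20 points away from 100%, either lowered or raised; inconclusive = signal likely due to the compound's own green fluorescence; inactive = the rest.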
# Biological target: Ras-related protein Rab-2A (Canis lupus familiaris) (UniProt P61105)
# Test: modulators of GTP binding to Rab2A wildtype, primary screen, biochemical, dog, bead-based flow cytometry, multiplex (AID 760);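 also: 0% = beads with excess unlabeled GTP and 100% = no-compound control corrected for plate trend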
# Details: GST-Rab2 wt beads, Bodipy-GTP binding, at 10 µM
row,Compound,GTP binding activity
1,Cc1cc(OCC(=O)NC2CCN(C)CC2)ccc1[N+](=O)[O-],98%
2,CCOC(=O)c1ccc(NC(=O)C2CC(=O)Nc3nc4ccccc4n32)cc1 (stereo unspecified),94%
3,COc1ccc(/C=N/NC(=O)C(C)N(c2ccc(OC)cc2)S(C)(=O)=O)cc1 (stereo unspecified),96%
4,COc1ccc(-n2c(C)nn(CC3CC3)c2=O)cc1,100%
5,CCOC(=O)C1=C(CN2CCCCCC2)NC(=O)NC1c1cccc([N+](=O)[O-])c1 (stereo unspecified),97%
6,CCOC(=O)c1oc2c(CN3CCN(CCO)CC3)c(O)c(CC)cc2c(=O)c1-c1nc2ccccc2s1,99%
7,CSCCNCc1cn(-c2ccc(F)cc2F)nc1-c1ccccc1C,100%
8,Cc1ccc(CSCC(N)C(=O)O)cc1 (stereo unspecified),97%
9,COc1cc(OC)c(C(=O)N2CCCC2)cc1OC,98%
10,C/C(=N\Nc1ncc(Cl)cc1Cl)c1cccs1,98%
11,Fc1ccccc1Cc1ccc(Cl)nn1,96%
12,CCOc1ccc(C(C)=O)cc1CSc1nnc(-c2ccncc2)n1CCOC,99%
13,CCNC(=O)COC(=O)/C=C/c1c(C)nn(Cc2cccc(OC)c2)c1Cl,95%
14,Cc1ccc(N(C(=O)c2ccc(S(=O)(=O)N(C)C)cc2)C2C=CS(=O)(=O)C2)cc1 (stereo unspecified),99%
15,COc1ccc(S(=O)(=O)N2CCOCC2)cc1C(=O)Nc1nc2ccccc2s1,72% (active)
16,CCN(CC(=O)NC(=O)NCc1ccccc1)Cc1nc2ccccc2c(=O)[nH]1,101%
17,CCCn1c(N)c(C(=O)CSc2nc3ccccc3c(=O)n2-c2ccc(OC)cc2)c(=O)[nH]c1=O,92%
18,CCCOC1CCCN(Cc2cn(C)nc2-c2ccccc2F)C1 (stereo unspecified),96%
19,O=C(/C=C\c1cn(-c2ccccc2)nc1-c1cccs1)N1CCOCC1,104%
20,CCOC(=O)c1ccc(N/C(=N/S(=O)(=O)c2ccccc2)c2ccccc2)cc1,95%
21,S=C(Nc1ccc(Br)cc1Cl)NC1CCN(Cc2ccccc2)CC1,100%
22,CN(C)CC(C)(C)CNC(=O)c1cc(Br)cc(Br)c1O,95%
23,CCN(CC)N=Nc1cccc(NC(C)=O)c1,95%
24,O=C(Cn1nnc2ccccc2c1=O)NCc1ccc(Cl)cc1,100%
25,O=C(NCC1CCCO1)C1CCN(C2CCN(C(=O)C3CCCCC3)CC2)CC1 (stereo unspecified),98%
26,Cc1cccc(NC(=O)CSc2nc3[nH]ncc3c(=O)[nH]2)c1,94%

row,Compound,GTP binding activity
1,O=C(Cc1csc(Nc2nc(=S)[nH]c3ccccc23)n1)NCCCN1CCN(c2cccc(Cl)c2)CC1,78% (active)
2,CC1CC(C)CN(C(=O)CSc2ccsc2[N+](=O)[O-])C1 (stereo unspecified),102%
3,COc1ccc(OC)c(-c2csc(NC(=O)C3=NNC(=O)CC3)n2)c1,96%
4,Cc1ccccc1CC1(CO)CCCN(Cc2ccc3c(c2)OCCO3)C1 (stereo unspecified),99%
5,CCN(CC)S(=O)(=O)c1ccc(N2CCCC2)c(NS(=O)(=O)c2cccs2)c1,94%
6,COc1ccc(Cl)cc1N(CC(=O)N/N=C/c1ccc(OCC(N)=O)cc1)S(C)(=O)=O,99%
7,Cc1ccc(CNC(=O)CCNS(=O)(=O)c2ccc(Br)s2)cc1,99%
8,COc1ccc2oc(=O)c(C(=O)N3CCCC3)cc2c1,98%
9,NC(=O)Cn1nc([N+](=O)[O-])nc1Oc1ccc(Br)cc1,97%
10,CCN(C(=O)COC(=O)c1cc(S(=O)(=O)N2CCc3ccccc32)ccc1OC)C1CCS(=O)(=O)C1 (stereo unspecified),96%
11,O=c1/c(=C/c2ccc(CNS(=O)(=O)c3ccccc3)o2)sc2n1CCN=2,74% (active)
12,Cc1ccc(C(=O)NN(CCC#N)C2=NS(=O)(=O)c3ccccc32)cc1,95%
13,Cc1nn(CC(=O)Nc2ccc(C#N)cc2)c(C)c1[N+](=O)[O-],99%
14,CC(=O)Nc1ccc(S(=O)(=O)Nc2nccc(/C=C/c3ccccc3F)n2)cc1,99%
15,Cc1ccc(S(=O)(=O)N2CCOCC2)cc1NC(=O)CSc1nnc(N)s1,98%
16,O=C(Cc1ccccc1)N1CCN(S(=O)(=O)c2ccc([N+](=O)[O-])cc2)CC1,98%
17,CCCOCC(O)CC(CC)C(=O)NNC(=S)Nc1ccccc1 (stereo unspecified),100%
18,COC(=O)c1ccc(/C=N/N2C(C)CCCC2C)cc1 (stereo unspecified),100%
19,COc1cccc(CN(C)CC(=O)Nc2sc3c(c2C#N)CCC3)c1,92%
20,O=C(Nc1ccc2oc(-c3ccccc3F)nc2c1)c1ccco1,96%
21,Cc1cc(C)n(-c2nc(C(F)(F)F)nc3ccccc23)n1,96%
22,COc1ccc(C2CC(c3cccs3)Nc3nnnn32)cc1 (stereo unspecified),98%
23,COc1ccc(/C=C/C2=CC(C)(C)NC(=S)N2)c(OC)c1,96%
24,COc1ccc(CC(=O)NCc2nnc(SCC(=O)Nc3ncc(C)s3)n2C)cc1,98%
25,COc1ccc(CCNC(=O)CCn2c(=O)c3ccccc3n(CC(=O)NCC3CCCO3)c2=O)cc1OC (stereo unspecified),96%
26,Cc1ccc(NC(=O)c2ccc(S(=O)(=O)NCC3CCCO3)cc2)cc1C (stereo unspecified),97%

row,Compound,GTP binding activity
1,O=c1[nH]n2c(-c3ccccc3)nc(O)c2c2ccccc12,95%
2,CCOC(=O)C1(Cc2ccc(Cl)cc2)CCN(C(=O)C2=NNC(=O)CC2)CC1,101%
3,COc1ccc(S(=O)(=O)N(C)C)cc1NC(=O)CSc1ncccn1,97%
4,Cc1nnsc1C(=O)Nc1cccc(Cl)c1C,95%
5,Cc1ccc2cc(CN(c3ccc(C)c(C)c3)S(C)(=O)=O)c(=O)[nH]c2c1,98%
6,CCN(CC)c1ccc(C(=O)c2cnc(/N=C/N(C)C)s2)cc1,95%
7,CCOc1ccc(N2C(=O)CN(c3cccc4ccccc34)C2=S)cc1,99%
8,NC(=O)COC(=O)c1sc2cc(F)ccc2c1Cl,94%
9,COC(=O)c1cc(NC(=O)c2cccnc2)ccc1N1CCOCC1,96%
10,Cn1nc(-c2ccccc2)c(CO)c1Sc1ccccc1,93%
11,COc1ccc(/C=N/NC(=O)c2ccncc2)cc1CN1CCCc2ccccc21,95%
12,Cc1ccc(CSc2nc3[nH]ncc3c(=O)[nH]2)cc1,79% (active)
13,CCc1ccccc1NC(=O)CSc1nnc(-c2ccncc2)o1,99%
14,O=C(O)CCc1nc2cc(Cl)ccc2n(Cc2ccccc2)c1=O,98%
15,Cn1c(N)cc(-c2ccc(F)cc2)c(C#N)c1=O,97%
16,O=C(Nc1ccc(F)c([N+](=O)[O-])c1)C1CC(=O)N(Cc2ccccc2)C1 (stereo unspecified),92%
17,CN(C)CCCn1c(SCCN2C(=O)c3ccccc3C2=O)nc2ccccc2c1=O,95%
18,Cc1ccc(NC(=S)NC(=O)c2ccc(-c3ccccc3)cc2)c(C)c1,97%
19,CCCSc1nc2[nH]ncc2c(=O)[nH]1,99%
20,Cc1nc(N2CCOCC2)sc1C(=O)NN,100%
21,CCOc1ccccc1Nc1ccc(C(=O)O)cc1[N+](=O)[O-],99%
22,CCOC(=O)C1(Cc2ccccc2C(F)(F)F)CCN(C(=O)c2cc(C)n(C)n2)CC1,98%
23,O=S(=O)(Nc1cc(S(=O)(=O)N2CCOCC2)ccc1N1CCCC1)c1cccs1,98%
24,CC1(C)CN(c2ccc(-c3ccnc4ncnn34)cc2)C1=O,99%
25,Cc1ccc(NC(=O)c2ccccn2)cc1S(=O)(=O)N1CCOCC1,99%
26,Cc1ccc(C(=O)CS(C)(=O)=O)cc1,104%

row,Compound,GTP binding activity
1,Cc1cc(NC(=O)CSc2nc3c(cc2C#N)CCCCC3)no1,94%
2,C=CCC(C(=O)c1ccccc1)[N+](C)(C)CC=C (stereo unspecified),96%
3,COc1c(F)c(F)c(C(=O)O)c(Nc2ccccc2C)c1F,97%
4,CN(C)c1nc(-c2cccnc2)nc(-c2ccc(Cl)cc2)c1C#N,98%
5,CCC1(CC)NC(=O)N(Cc2nc3ccccc3s2)C1=O,98%
6,CCN(c1ccccc1)S(=O)(=O)c1ccc2[nH]c(=O)[nH]c2c1,99%
7,CCCCOc1ccc(N(CC(=O)NC(C)C)C(=O)CCC(=O)Nc2ccccn2)cc1,97%
8,CN(C)CCOCCOc1ccc(Cl)c2ccccc12,106%
9,NS(=O)(=O)c1ccc(NC(=O)COC(=O)c2ccco2)cc1,97%
10,O=C(Nc1ccc(F)cc1)C1CCN(C(=O)c2ccc([N+](=O)[O-])cc2)CC1,97%
11,CCOc1ccccc1N1CCN(C(=O)COc2ccc3c(C)cc(=O)oc3c2)CC1,98%
12,COc1ccc(N2CCN(C(=O)CNS(=O)(=O)c3ccc(C)c(C)c3)CC2)cc1,96%
13,O=C(Nc1cccnc1)c1ccc(Cl)cc1[N+](=O)[O-],103%
14,O=C(CC1SC(=Nc2ccccc2F)N(CCN2CCOCC2)C1=O)Nc1ccc(F)cc1F (stereo unspecified),97%
15,COC(=O)c1ccc(CN2CCN(CCCc3ccccc3)C(CCO)C2)cc1 (stereo unspecified),97%
16,COc1cc(/C=N/Nc2ccc(C)cc2)cc(Br)c1O,94%
17,COc1ccc(C(=O)CSc2nnnn2C)c(OC)c1,98%
18,C=CCN(CC=C)S(=O)(=O)c1ccc(C(=O)Nc2sc3c(c2C(N)=O)CCCCC3)cc1,101%
19,O=C1c2cccc3c([N+](=O)[O-])ccc(c23)C(=O)N1CC1CCCO1 (stereo unspecified),95%
20,Cn1cc(-c2ccccc2)cc(C#N)c1=O,98%
21,CC(NC(=O)C(=O)N/N=C/c1ccc(Cl)cc1)c1ccccc1 (stereo unspecified),98%
22,O=C(NNC(=S)NC(=O)c1cn(-c2ccccc2)nc1-c1ccccc1)c1ccncc1,90%
23,COCCNc1nc2nonc2nc1N(C)Cc1ccc(C)cc1,95%

# From PubChem BioAssay AID760 (NMMLSC, 2007)
